FLuc counter: counter-screen for miR-21 project: firefly luciferase inhibitors or activators; P08659; purified FLuc, Km substrates, luminescence inhibition; Potency, µM (top dose mostly 57.5 µM), without a hit: at the highest dose activity change, negative = inhibition, usual class: inhibitors; hit rate 6.9% among 360,000; AID 588342;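 also: plate controls were vehicle for no effect and reference inhibitor for full effect; nearly all actives have a fitted effect of over 55% in size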
Target sequence (P08659 whole entry, looked up): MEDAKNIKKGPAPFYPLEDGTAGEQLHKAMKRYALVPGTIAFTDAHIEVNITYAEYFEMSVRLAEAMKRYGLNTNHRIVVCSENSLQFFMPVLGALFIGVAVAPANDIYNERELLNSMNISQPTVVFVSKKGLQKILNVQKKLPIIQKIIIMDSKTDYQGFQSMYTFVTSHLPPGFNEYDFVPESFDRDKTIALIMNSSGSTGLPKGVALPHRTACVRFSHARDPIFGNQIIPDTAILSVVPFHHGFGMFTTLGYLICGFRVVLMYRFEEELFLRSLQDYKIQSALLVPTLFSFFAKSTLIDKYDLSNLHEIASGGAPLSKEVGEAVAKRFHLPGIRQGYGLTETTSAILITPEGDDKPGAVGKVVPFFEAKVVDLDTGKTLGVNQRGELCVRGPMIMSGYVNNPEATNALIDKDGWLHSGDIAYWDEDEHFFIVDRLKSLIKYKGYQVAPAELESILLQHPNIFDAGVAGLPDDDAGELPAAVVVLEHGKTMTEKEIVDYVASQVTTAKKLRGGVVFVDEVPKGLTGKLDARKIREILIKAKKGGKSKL
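Biochemical qHTS of compounds, final roughly 60 µM downward over six points, against 10 nM purified firefly luciferase using Km concentrations of substrates (10 uM D-luciferin, 10 uM ATP) in Tris acetate pH 7.5 buffer; luminescence output.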
NPC1 prom act: activates the NPC1 promoter; Huh7 NPC1 promoter luciferase reporter, 24 h; Potency, µM (doses to about 9.22 µM), inactives show at the top dose activation, hits mostly activators; hit rate 2.4% among 320,000; also: % of control where 0% means no effect; nearly all actives have a fitted effect of over 60% in size
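Readout is luciferase luminescence, reflecting NPC1 promoter activation in stably transfected Huh7 cells after 24 h compound exposure at 37 °C in reduced-serum medium with 10% FBS.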
Rab9 prom act: activates the Rab9 promoter; Huh7 Rab9 promoter-luciferase reporter, luminescence, 24 h; hit rate 2.8% among 320,000; Potency, µM (series often up to 9.22 µM), inactives show at the highest dose activation, negative = inhibition, usual class: activators; also: % of control where 0% means no effect; nearly all actives have a fitted effect of over 60% in size
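Cell-based reporter: Huh7 stable for Rab9 promoter-driven luciferase, plated in reduced-serum medium with 10% FBS at 1500 cells/well, compound-treated 24 h at 37 °C, luminescence read after 10 min reagent.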
SMN2 splice up: increases expression of the SMN2 splice variant; HEK293 SMN2-luciferase splicing reporter, luminescence, 30-36 h; Potency, µM (doses to about 46.1 µM), for inactives: at the top dose activity change, positive = activation, actives largely listed as activators; hit rate 2.8% among 210,000; also: % of control where 0% means no effect; nearly all actives have a fitted effect of over 55% in size
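qHTS luciferase splicing reporter: luminescence rises when SMN2 exon 7 is included in transfected HEK293 cells. Compound exposure lasted 30-36 h at 37C, with 4.5 mM final sodium butyrate as control, followed by a ONE-Glo read.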
ELG1 genotox: inducers of genotoxicity in HEK293T ELG1-luciferase cells; Potency, µM (series often up to 46 µM), without a hit: top-dose activity change, positive = activation, hits mostly activators; hit rate 1.3% among 330,000; HEK293T ELG1-luciferase reporter, luminescence, 16 h; AID 504466; also: % of control where 0% means no effect; nearly all actives have a fitted effect of over 60% in size
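Genotoxicity was scored as increased ELG1-luciferase reporter signal, measured by ONE-Glo luminescence (30 min, room temperature). Compound or vehicle exposure of the HEK293T reporter cells lasted 16 hr at 37°C.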
KinaseGlo FLuc: Kinase-Glo luciferase inhibition (counter-screen) | Q27757 | Kinase-Glo luciferase, ATP luminescence, 8 min | Potency, µM (titrated, usually from 38.3 µM), for inactives: at the highest dose activity change, negative = inhibition, hits mostly inhibitors | hit rate 0.28% among 200,000; also: % is scaled to controls: 0 for no effect and ±100 for the full control effect; nearly all actives have a fitted effect of over 60% in size
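Luminescence was the read-out, taken after 8-minute incubation at ambient temperature. Luciferase turned over luciferin with 10 uM ATP in imidazole pH 7.2 buffer containing KCl, MgCl2, Tween 20 and BSA.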
The depositor's hits bear a star; ? = inconclusive; / = not tested or not shown; [ ] = remark or other dose. Most compounds without a hit are left out; they make up all but 7.5% or so of the library. Calls follow the shape of the dose curve; as a rule, active = well fitted curve in the direction sought with a large enough effect; inconclusive = small, poorly fitted or top-dose-only effect, or another doubt; inactive = no such curve, though single readings can be large; an effect the other way counts as inactive or inconclusive. Potency is read from the fitted curve at half-maximal effect.

SMILES | FLuc counter | NPC1 prom act | Rab9 prom act | SMN2 splice up | ELG1 genotox | KinaseGlo FLuc
CN(C)c1ccccc1 | / | / | / | -5% | / | /
CCC12CCN(C)CC1Oc1c(C)cccc12 (stereo unspecified) | -2% | / | / | / | / | /
O=[N+]([O-])c1ccccc1-c1ccccc1 | / | / | / | 6% | / | /
O=C1NC(=O)N(c2ccccc2)C(=O)/C1=C/C=C/c1ccco1 | ? | 17% | 14% | / | 15% | /
COc1ccc(-n2c(=S)[nH]c3c(sc(=S)n3-c3ccccc3)c2=O)c(OC)c1 | 11µM* | -7% | -3% | / | 0% | /
Cc1cc(C=C2C(=O)NC(=O)NC2=O)c(C)n1-c1cccnc1 | ? | 2% | 0% | / | 3% | /
O=C(Nc1ccc2c(c1)OCO2)c1cccn(Cc2ccccc2)c1=O | 17µM* | / | / | / | / | /
Cc1cc(/C=C2\C(=O)NC(=O)N(Cc3ccco3)C2=O)c(C)n1-c1ccc(O)cc1 | 15µM* | 5% | -10% | / | 11% | -14%
CCCOC(=O)c1ccc(OC(=O)c2ccco2)cc1 | ? | 0% | -1% | 4% | 2% | -7%
O=C(N/N=C/c1c(O)n(Cc2ccco2)c(=O)[nH]c1=O)c1ccccc1O | 15µM* | 2% | -1% | / | 0% | /
CC(C)c1ccc(C(c2c(O)c3ccccc3oc2=O)c2c(O)c3ccccc3oc2=O)cc1 | / | / | / | 1%[9.22 µM] | / | -4%[7.66 µM]
O=C(N/N=C/c1c(O)n(C2CCCCC2)c(=S)[nH]c1=O)c1ccccc1O | 15µM* | 1% | 7% | / | 3%[9.26 µM] | /
CN(C)c1ccc(CCN2CCOCC2)cc1 | 17µM* | 3% | 1% | / | ? | /
O=C(c1cc2ccccn2n1)N1CCC2(CC1)OCCO2 | 5% | -3% | -4% | -1% | 4% | -1%
COc1ccccc1N=Cc1c(O)n(C)c(=O)n(C)c1=O | 7.6µM* | 5% | 12% | -13% | 17% | ?
Cc1ccc(NC(=O)N(Cc2ccc3c(c2)OCO3)C2CCN(Cc3ccccc3)CC2)cc1C | -6% | / | / | / | / | /
Cc1cccc(-n2c(=S)[nH]c3ccccc3c2=O)n1 | -1% | 1% | 3% | -19% | 18% | 0%
COc1cc(N2CCOCC2)ccc1/C=C1\C(=O)NC(=O)N(Cc2ccc3c(c2)OCO3)C1=O | 17µM* | -6% | -6% | 4% | 1% | -2%
O=C(c1ccc(Cl)cc1)C1CCCN(Cc2ccon2)C1 (stereo unspecified) | 0% | -5% | -4% | / | 1% | -2%
CNC(=O)Oc1cccc(-c2cn3cc(Cl)ccc3n2)c1 | 2.7µM* | 3.2µM* | 3.5µM* | ? | ? | 10µM*
O=C(CSc1nnc(NC(=O)c2ccccc2F)s1)NCc1ccc(F)cc1 | 12µM* | ? | ? | / | ? | /
O=C(O)CCC(=O)NCCC1=c2ccccc2=N/C1=C\c1c(O)n(Cc2ccc(F)cc2)c(=S)[nH]c1=O | 11µM* | -5% | -4% | / | 5% | /
NC(=O)c1ncn(C2OC(CO)C(O)C2O)n1 (stereo unspecified) | / | / | / | 16µM* | / | -2%
O=C(Nc1ccc(OC(=O)N2CCCCC2)cc1)N1CCOCC1 | 4% | -5% | 2% | / | 1% | -7%
Nc1cc(Cl)ccc1Cl | / | / | / | 2% | / | /
SMILES | FLuc counter | NPC1 prom act | Rab9 prom act | SMN2 splice up | ELG1 genotox | KinaseGlo FLuc
O=C1NC(=O)N(Cc2ccccc2Cl)C(=O)/C1=C/c1cccs1 | 15µM* | -7% | -4% | -11% | ? | 6%
Cc1ccsc1/C=C1\C(=O)NC(=S)N(C)C1=O | 15µM* | 0% | -5% | / | ? | /
O=C(Oc1ccc(Cl)c2ccccc12)N1CCCCC1 | 17µM* | 12% | 5% | 2% | ? | 16%
CCOc1ccc(C2CC(c3c(O)n(C)c(=O)n(C)c3=O)=NN2)cc1 (stereo unspecified) | 0.95µM* | ? | ? | / | 3% | /
CC(=O)N1CCc2cc(S(=O)(=O)N3CCN(c4ccc(C)cc4)C(C)C3)ccc21 (stereo unspecified) | -9% | / | / | -31% | / | /
O=C(COC(=O)Cc1ccccc1)Nc1ccc(SC(F)F)cc1 | 19µM* | -6% | -5% | 14% | 3% | -1%
O=c1[nH]c(O)c(N=Nc2ccc(SC(F)F)cc2)c(=O)[nH]1 | 2.4µM* | 23% | ? | / | 14% | /
CCN(CC)C(=O)Oc1ccc2ccccc2c1Cl | 17µM* | 16% | 28% | ? | 13% | -1%
CN1CC=C(/C=C/c2ccc(-c3ccccc3)cc2)CC1 | 4.3µM* | 3.2µM* | ? | / | ? | /
COc1ccc2nc(NC3=NCCN3)sc2c1 | 5.4µM* | 2.8µM* | 2.5µM* | 10µM* | 18µM* | -13%
CN1C(=O)/C(=C/c2ccc(N3CCCCCC3)o2)C(=O)NC1=S | 4.8µM* | 2.2µM* | 1.4µM* | 11µM* | 21µM* | -16%
CC(=O)Nc1nnc(SCC(=O)NCCOc2ccccc2)s1 | 2%[2.3 µM] | 5% | ? | 8% | -2% | 2%
Cc1c([C@@H](C)C2NC[C@H](C)C[C@@H]2O)ccc2c1C[C@@H]1[C@H]2CC=C2C[C@@H](O)CC[C@@]21C (stereo partly specified) | / | / | / | -26%[9.22 µM] | / | -4%[7.66 µM]
CCCCOc1ccc(CN2CCN(CCO)CC2)cc1 | -14% | 9% | 7% | -12% | ? | -2%
COc1ccc(Cl)cc1N=Cc1c(O)n(C)c(=O)n(C)c1=O | 1% | -2% | 1% | / | 2% | /
COc1ccc(C(=O)C23CN4CN(CN(C4)C2)C3)cc1 | 0% | -5% | -9% | / | 0% | /
Cc1cccc(N=Nc2ccc(N(C)C)cc2)c1 | 0.67µM* | 0.63µM* | 1.3µM* | / | 4.6µM* | /
Cc1ccc2nc(N3CCN(C)CC3)[nH]c2c1 | 27µM* | ? | ? | 104% | 16µM* | 2%
COc1ccc(N2C(=O)/C(=C/c3cc(C)n(-c4ccc(C)cn4)c3C)C(=O)NC2=S)c(OC)c1 | 27µM* | -1% | -14% | 8% | 13% | 1%
O=C(CNC(=O)c1ccc(Cl)cc1)OCC(=O)c1ccc2c(c1)OCCO2 | 21µM* | -2% | 2% | 11% | -7% | 1%
NS(=O)(=O)C[C-]1C=C[CH]([Sb-]([Cl])([Cl])([Cl])([Cl])[Cl])C=C1.c1ccncc1 (stereo unspecified) | / | / | / | 3%[9.22 µM] | / | -4%[7.66 µM]
COC(=O)C(O)(c1ccc(NC(=O)Oc2ccccc2)cc1)C(F)(F)F (stereo unspecified) | 15µM* | 1% | -1% | 18% | 2% | -2%
O=C(CN1CCCC1)Nc1ccc(NC(=O)Nc2ccccc2)cc1 | 19µM* | ? | ? | / | 16% | 1%

Screens deposited in PubChem by National Center for Advancing Translational Sciences (NCATS).
